Only some compounds are listed: those with a hit (about 13% of all), similar ones and a draw of the others.
HCMV inh = blocks human cytomegalovirus replication | HFF cells, HCMV-luciferase reporter, 72 h; active compounds read low | activity change, negative = inhibition, % at 57.5 µM | actives 4.5% (n = 410,000) | AID 1259415; in the data active = activity change below about -60%; inconclusive = no clear call, values can overlap the other calls; inactive = above about -39%
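Two-dose cell screen: HFF monolayers treated with compounds and infected with luciferase-expressing HCMV at 1 PFU/cell, 72 h at 37C, then lysed for luciferase measurement.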
Pf growth 48h = inhibits P. falciparum growth in the first generation, 48 h. P. falciparum luciferase growth in erythrocytes, 48 h. AID 504832. actives 5.9% (n = 310,000). Potency, µM (doses to about 28.7 µM), usual class: inhibitors
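Luciferase-expressing P. falciparum in infected erythrocytes (2% hematocrit, 0.1% parasitemia final) in RPMI 1640/0.5% Albumax were exposed to compound for 48 hours at 37 C, 5% CO2; growth read as luminescence.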
HCV inhibitor = inhibitors of hepatitis C virus infection | actives 3.4% (n = 340,000) | Potency, µM (doses to about 41.8 µM), hits mostly inhibitors | AID 651820 | Huh7.5.1 HCVcc-Cre infection, luciferase reporter, 44 h
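Cells seeded at 1,000/well and cultured 4 h, then compounds added followed by HCVcc-Cre virus (~0.5 moi). After 44 h further culture, luciferase substrate was added, plates held 15 min at room temperature, and luminescence read for 15 sec.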
Pf growth 96h = P. falciparum growth inhibition at 96 hours; AID 504834; Potency, µM (top dose mostly 28.7 µM), actives largely listed as inhibitors; actives 6.9% (n = 320,000); P. falciparum luciferase reporter growth, 96 h
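P. falciparum expressing integrated firefly luciferase grown in erythrocytes (2% hematocrit, 0.05% parasitemia final) with compounds for 96 hours at 37 C, 5% CO2. Growth inhibition read as loss of luminescence after adding luciferase detection reagent.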
Hits are given with their value; . = inactive; ? = inconclusive; / = no result shown. Unless noted, calls follow the shape of the dose curve; as a rule, active = well fitted inhibition curve with a large enough effect; inconclusive = small, poorly fitted or top-dose-only effect, or another doubt; inactive = no such curve, though single readings can be large or run the other way.

SMILES | HCMV inh | Pf growth 48h | HCV inhibitor | Pf growth 96h
COc1cc(-c2csc(NC3CCCCC3)n2)cc(OC)c1OC | . | 12µM | ? | ?
COc1ccc(C(=O)Nc2cc(S(=O)(=O)c3ccc(Cl)cc3)c(O)c(C)c2C)cc1 | . | / | / | /
CCOC(=O)Cn1c(=O)oc2cc(S(=O)(=O)NCc3ccc(F)cc3)ccc21 | . | / | / | /
CN1CCN(CC(O)COc2ccccc2)CC1 (configuration not stated) | . | . | . | ?
Cc1ccc(OCC(=O)Nc2c(C(=O)c3ccc(Cl)cc3)oc3ccccc23)cc1C | . | / | / | /
COc1ccc(Nc2c3c(nc4ccccc24)CCC3)c(OC)c1 | ? | ? | ? | .
CC1=NN(c2ccccc2)C(=O)/C1=C/c1cc(C)n(C2CC2)c1C | -68 | ? | . | .
COc1ccc(C(=O)C[n+]2cccc(C)c2C)cc1[N+](=O)[O-] | . | 7.4µM | . | .
COc1ccc(C(=O)N(CCc2ccccc2)Cc2ccccc2)cc1S(=O)(=O)N1CCOCC1 | . | ? | . | 8.3µM
COc1ccc(N(Cc2cccs2)C(=O)COc2cccc(Cl)c2)cc1 | . | / | / | /
Cc1nn(C)cc1CN(C)C(=O)c1nn2c(c1Cl)NC(c1cccs1)CC2C(F)(F)F (configuration not stated) | -78 | ? | . | .
CCC(C)NC(=O)c1sc2nc(C)c(C(=O)Nc3ccc(C)cc3C)c(-c3ccc(Br)cc3)c2c1N (configuration not stated) | . | / | / | /
Cc1ccc2occ(CC(=O)Nc3c(C(=O)Nc4ccc(Cl)cc4)oc4ccccc34)c2c1 | . | / | / | /
C/C(=N\NC(=O)c1ccccn1)c1ccc(Cl)cc1 | . | . | . | .
Cc1ccc(N2CC(NC(=O)c3cccs3)CC2=O)cc1C (configuration not stated) | . | / | / | /
O=C1CN(C(=O)COC(=O)c2ccccc2O)c2ccccc2N1 | . | . | . | .
CC(=O)c1ccc(N2CCN(CC(O)COC(c3ccccc3)c3ccccc3C)CC2)cc1 (configuration not stated) | . | 10µM | 11µM | ?
COc1ccc(Nc2nn(-c3ccc(OC(F)(F)F)cc3)nc2C(C)=O)cc1 | . | / | / | /
CCOc1ccccc1N(CC(=O)Nc1ccc(OC)c(Cl)c1)S(=O)(=O)c1ccccc1 | -62 | / | / | /
c1ccc2c(-c3cnc4cccnn34)cncc2c1 | . | / | / | /
COc1cc(/C=C/C(=O)Nc2ccc(OC)c(S(=O)(=O)N3CCOCC3)c2)ccc1OC(F)F | -86 | / | 0.25µM | /
C[C@H]1[C@H](c2ccccc2)Oc2cccc(NCCc3ccccc3)c2S(=O)(=O)N1Cc1cccc(Cl)c1 | . | / | / | /
CCOC(=O)c1[nH]c(C)c(CCC(=O)Nc2cc(Cl)c(OC)cc2OC)c1C | . | / | / | /
CCOC(=O)c1sc2nc(NC(=O)COc3ccccc3)sc2c1C | . | / | . | 1.7µM
CCCCN(CC)CCNC(=O)c1c(C)oc2ncnc(N3CCOCC3)c12 | . | / | / | /
SMILES | HCMV inh | Pf growth 48h | HCV inhibitor | Pf growth 96h
COC(=O)C1CC(=O)N(c2ccc(C)cc2)C1 (configuration not stated) | . | . | . | .
COC(=O)c1ccccc1NC(=O)N1CCN(c2ccc(F)cc2)CC1 | -62.5 | . | . | 4.15µM
Cc1cc(C(=O)N2CCc3c([nH]c4ccccc34)C2c2cccc(Cl)c2)nn1C (configuration not stated) | . | ? | ? | 12µM
O=C1CC(c2ccc3c(c2)OCCO3)Oc2ccc([N+](=O)[O-])cc21 (configuration not stated) | -76.6 | . | . | .
CCOC(=O)C1CCN(CC(O)COc2ccc(S(=O)(=O)N3CCCC3)cc2[N+](=O)[O-])CC1 (configuration not stated) | . | 8.3µM | . | ?
Cc1ccc(S(=O)(=O)CC(c2ccccc2)N2CCCCC2)cc1 (configuration not stated) | ? | . | . | 10µM
COc1ccc(NC(=O)C(=O)NCCc2csc(-c3ccc(Cl)cc3)n2)cc1 | . | / | / | /
O=C(Nc1ccc(Cl)cc1)c1csc(N2CCN(Cc3ccccc3)C2=O)n1 | . | / | / | /
Cc1cc2cc(CNC(=O)c3ccc(S(=O)(=O)N4CCCC4)cc3)ccc2n1C | . | ? | . | 9.3µM
CC(C)Oc1ccc(C2CC(=O)NC2=O)cc1 (configuration not stated) | . | . | . | 4.1µM
CC12CCC(=O)C=C1CCC1C2CCC2(C)C(c3csc(N)n3)CCC12 (configuration not stated) | -93 | / | 10µM | /
CCOc1ccc(C(=O)Nc2ccc3c(c2)OCO3)cc1OCC | . | . | 5.62µM | /

Screening data from PubChem BioAssay.
